Among the data in PubChem BioAssay (NCI) are growth values, retold here.

Each structure is given as a SMILES string. This is part of a sample that, as a whole, favours compounds with a hit. Of some 83,000 tested, about 20% had one in any assay.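 Activity criterion: percent growth below 10, measured after cells in 96-well plates were exposed to a single compound concentration for 48 hours.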 The source made the active and inactive calls.

The subject of the assay is HL-60(TB) leukemia. The assay can be described thus: NCI-60 one-dose screen, 48 h (100 = growth as untreated, 0 = no growth, -100 = all killed). Particulars: 10 µM unless noted.
`COc1cc(C2CC(c3ccc(C)cc3)=Nc3c(N)nc(N)nc3N2)ccc1Oc1nc(Nc2ccc(F)cc2)nc(N(C)C)n1` (stereo not drawn): the growth was 52% (inactive).
Take `COc1ccc(-c2c(N)c(=O)n(C)c3ccccc23)cc1`: the growth is 79.3% (inactive).
As for `C#CCCCNCCNc1ccnc2cc(Cl)ccc12`, the figure is 46.8% (inactive).
As for `CNC(=O)c1cc(Oc2ccc3nc(NC(=O)Nc4cccc(OC(F)(F)F)c4)sc3c2)ccn1`, the figure is 62.7% (inactive); as for `O=c1[nH]c2ccc(Cl)cc2cc1CSc1nccc(-c2ccc(Cl)cc2)n1`, 102% (inactive).
Turning to `COc1ccc(NC(=O)NN2C(=O)c3ccccc3N(C)C2c2ccc(OC)cc2)cc1` (stereo not drawn), the growth is 101% (inactive).
With `CCCCCCCCc1cccc(CC(=O)Nc2ccc(C)cc2C(=O)O)c1`, the growth was 33.5% [25 µM] (inactive).
With `CN(C)CCCNC(=O)c1cc(NC(=O)c2cc(NC(=O)c3ccc(C#Cc4ccccc4)cc3)cn2C)cn1C`, the growth is -69.6% (active).
As for `COc1cc2c(c(OC)c1OC)C(=O)CC(c1cccc(NC(=O)c3cccc([N+](=O)[O-])c3)c1)O2` (stereo not drawn), the growth is 26.1% (inactive).
As for `Cc1ccc(CNC(=O)Cc2ccc3c(c2)CN(C2CCC(=O)NC2=O)C3=O)cc1` (stereo not drawn), the figure is -23.1% (active); as for `C=C1CC[C@@H]2[C@]3(C)COC(c4cn(-c5ccccc5)nc4-c4cccc([N+](=O)[O-])c4)O[C@@H]3CC[C@@]2(C)[C@@H]1C/C=C1/C(=O)OC[C@H]1O` (stereo partly drawn), 12.6% (inactive); as for `CN1C(=O)N(C)C2SC(N/N=C/C=C/c3ccccc3)=NC21` (stereo not drawn), 30.4% (inactive).
As for `CCOC(=O)c1ccc(NC(=S)NC(=O)c2ccc(NC(=O)C(C)C)cc2OC)cc1`, the figure is 46.3% (inactive).
